Experimental findings from PubChem BioAssay (Tox21) are described below.

Experiment [1] in a line: cAMP Responsive Elements (CRE) small molecule antagonists, cell-based qHTS assay: qHTS cell viability counter screen (AID 2060913). Further: nearly all actives have a fitted effect of over 40% in size. In short, it runs like this: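 HEK293T CRE-bla, 2,000 cells/well, 18 h preincubation; cpd in DMSO + NKH477 0.25 uM final, 3 h 37 C/5% CO2; LiveBLAzer 2 h RT, then CellTiter-Glo 30 min RT, luminescence.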
On the technique in general: qHTS replaces the single test concentration by a dilution series.

Experiment [2] in a line: cAMP Responsive Elements (CRE) small molecule agonists, cell-based qHTS assay: qHTS cell viability counter screen (AID 2060914). Further: nearly all actives have a fitted effect of over 50% in size. In short, it runs like this: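 CRE-bla HEK293T cells in 10% dialyzed FBS medium were exposed to compounds for 3 h at 37C after 18 h plating. CellTiter-Glo was then added in the same wells, and luminescence was read after 30 min at room temperature.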

Results filed as inconclusive are left out. Values without a mark were called inactive. Active and inactive are the calls of the source. The call rests on the fitted dose curve; in most records, active means well fitted cell-killing curve with a large enough effect in the repeat runs; inconclusive means weak or mixed curves, or effect the other way; inactive means flat fitted curve, though single readings scatter.
On the % scale 0 is the no-effect control and ±100 the full control effect.

Regarding `CCCCCCCCCCCCCCCCBr`, the viability change, negative = cytotoxic in experiment [1] is -5.25% [at 18.9 µM]. Moreover, the activity change, negative = cytotoxicity in experiment [2] was 6.55% [at 18.9 µM].
Take `COc1ccc(OC(=O)N(CC(=O)O)Cc2ccc(OCCc3nc(-c4ccccc4)oc3C)cc2)cc1`: the Potency result in experiment [1] and in experiment [2] was “inactive” each time.
`CC(=O)CC(C)=O`: the Potency result in experiment [1] and in experiment [2] was “inactive” in each case.
As for `CCOC(=S)SSC(=S)OCC`, the Potency result in experiment [1] and in experiment [2] was “inactive” throughout.
Turning to `CCC(C)(C)OC`, the Potency result in experiment [1] and in experiment [2] was “inactive” in each case.
Consider `CCCCCCCCCCCC(=O)OCC`, for which the Potency result in experiment [1] and in experiment [2] was “inactive” throughout.
In the case of `C/C=C(\C)C(=O)OCCc1ccccc1`, the Potency result in experiment [1] and in experiment [2] was “inactive” throughout.
As to `CCCCC(CC)COC(=O)CC#N` (stereo unspecified), the Potency entry in experiment [1] and in experiment [2] was “inactive” throughout.
Turning to `CN1C[C@H]2c3ccccc3Oc3ccc(Cl)cc3[C@@H]2C1`, the Potency entry in experiment [1] and in experiment [2] was “inactive” throughout.
As for `CCCCC(CC)COC(=O)CCCCC(=O)OCC(CC)CCCC` (stereo unspecified), the Potency entry in experiment [1] and in experiment [2] was “inactive” in each case.
As to `COc1cc(C(=O)OCCCN2CCCN(CCCOC(=O)c3cc(OC)c(OC)c(OC)c3)CC2)cc(OC)c1OC`, the Potency entry in experiment [1] and in experiment [2] was “inactive” each time.
Turning to `CC(=C(CCOC(=O)C(C)C)SSC(CCOC(=O)C(C)C)=C(C)N(C=O)Cc1cnc(C)nc1N)N(C=O)Cc1cnc(C)nc1N`, the Potency entry in experiment [1] and in experiment [2] was “inactive” throughout.
Regarding `CN1CCCC(n2nc(Cc3ccc(Cl)cc3)c3ccccc3c2=O)CC1` (stereo unspecified), the Potency result in experiment [1] and in experiment [2] was “inactive” each time.
Regarding `Clc1sc(Cl)c(Cl)c1Cl`, the Potency result in experiment [1] and in experiment [2] was “inactive” in each case.
Turning to `C=CC(=O)OCC[N+](C)(C)C`, the Potency entry in experiment [1] and in experiment [2] was “inactive” each time.
With `Cc1ccc2c(c1)C(=O)OC2=O`, the Potency entry in experiment [1] and in experiment [2] was “inactive” in each case.
Regarding `ClC1=C(Cl)C1(Cl)Cl`, the Potency result in experiment [1] and in experiment [2] was “inactive” each time.
For the compound `O=C1CCCc2ccccc21`, the Potency entry in experiment [1] and in experiment [2] was “inactive” in each case.
Take `CCCCCCCCCCCCN1CCOCC1`: the Potency result in experiment [1] and in experiment [2] was “inactive” each time.
For `N#C/C(=C1/SC[C@@H](c2ccc(Cl)cc2Cl)S1)n1ccnc1`, the Potency entry in experiment [1] and in experiment [2] was “inactive” in each case.
As for `CCCC[N+](C)(CCCC)CCCC`, the Potency result in experiment [1] and in experiment [2] was “inactive” throughout.
For `CC(C)(C)CCCCCCOC(=O)c1ccccc1C(=O)OCCCCCCC(C)(C)C`, the Potency result in experiment [1] and in experiment [2] was “inactive” each time.
Take `Nc1ccc(O)c(N)c1`: the Potency result in experiment [1] and in experiment [2] was “inactive” throughout.
Take `CC(=O)[C@H]1CC[C@H]2[C@@H]3CC=C4C[C@@H](O)CC[C@]4(C)[C@H]3CC[C@]12C`: the Potency result in experiment [1] and in experiment [2] was “inactive” throughout.
On to `COc1ccccc1OCC1CNC(=O)O1` (stereo unspecified), for which the Potency result in experiment [1] and in experiment [2] was “inactive” throughout.
On to `CCCCOC(=O)C(C)OC(=O)CCC` (stereo unspecified), for which the Potency entry in experiment [1] and in experiment [2] was “inactive” each time.
`CCC(C)(C)C(=O)O[C@H]1C[C@@H](C)C=C2C=C[C@H](C)[C@H](CC[C@@H]3C[C@@H](O)CC(=O)O3)[C@H]21`: the Potency result in experiment [1] and in experiment [2] was “inactive” in each case.
With `CC(C)OC(=O)C(C)N(C(=O)c1ccccc1)c1ccc(F)c(Cl)c1` (stereo unspecified), the Potency entry in experiment [1] and in experiment [2] was “inactive” throughout.
`C=CC(C)(C)CC(=O)OC`: the Potency entry in experiment [1] and in experiment [2] was “inactive” in each case.
Consider `O=Cc1ccccc1Cl`, for which the Potency result in experiment [1] and in experiment [2] was “inactive” each time.
With `CO[C@@]1(NC(=O)Cc2cccs2)C(=O)N2C(C(=O)O)=C(COC(N)=O)CS[C@@H]21`, the Potency result in experiment [1] and in experiment [2] was “inactive” in each case.
Turning to `Cc1c(N)cccc1N`, the Potency entry in experiment [1] and in experiment [2] was “inactive” each time.
Regarding `NC(=O)COCCN1CCN(C(c2ccccc2)c2ccc(Cl)cc2)CC1` (stereo unspecified), the Potency entry in experiment [1] and in experiment [2] was “inactive” in each case.
Turning to `O=C1OC2(c3ccccc31)c1cc(Br)c(O)c(Br)c1Oc1c2cc(Br)c(O)c1Br`, the Potency result in experiment [1] and in experiment [2] was “inactive” throughout.
Consider `OCC1CC=CCC1` (stereo unspecified), for which the Potency result in experiment [1] and in experiment [2] was “inactive” throughout.
As for `SCCc1cnccn1`, the Potency entry in experiment [1] and in experiment [2] was “inactive” throughout.
On to `CCCCC(CC)COC(=O)COc1cc(Cl)c(Cl)cc1Cl` (stereo unspecified), for which the Potency entry in experiment [1] and in experiment [2] was “inactive” throughout.
Turning to `O=C(c1ccccc1)C1CCC1`, the Potency entry in experiment [1] and in experiment [2] was “inactive” throughout.
Turning to `CCC/C=C(\C=O)CC`, the Potency entry in experiment [1] and in experiment [2] was “inactive” throughout.
Regarding `CCOC(=O)c1c(C)n(C)c2ccc(O)cc12`, the Potency entry in experiment [1] and in experiment [2] was “inactive” each time.
For `CC1(C)CC(O)CC(C)(C)N1`, the Potency result in experiment [1] and in experiment [2] was “inactive” each time.
With `CC1CCCCC1`, the Potency result in experiment [1] and in experiment [2] was “inactive” each time.
As to `C=COCCCCO`, the Potency result in experiment [1] and in experiment [2] was “inactive” throughout.
Turning to `CCn1cc(C(=O)O)c(=O)c2cnc(N3CCCC3)nc21`, in experiment [1], the viability change, negative = cytotoxic was 3.75% [at 8.39 µM]. In addition, the activity change, negative = cytotoxicity in experiment [2] was -22.5% [at 8.39 µM].
Take `CC/C=C\CC/C=C/CO`: the Potency result in experiment [1] and in experiment [2] was “inactive” throughout.
Consider `OCCOCCN1CCN(C(c2ccccc2)c2ccc(Cl)cc2)CC1` (stereo unspecified), for which the Potency result in experiment [1] and in experiment [2] was “inactive” throughout.
`Cc1ncc(CO)c(CN)c1O`: the Potency entry in experiment [1] and in experiment [2] was “inactive” each time.
Consider `c1ccc2c(c1)ccc1cc3c(ccc4ccccc43)cc12`, for which the Potency entry in experiment [1] and in experiment [2] was “inactive” each time.
Take `Nc1ccc(N=Nc2ccccc2)c(N)c1`: the Potency entry in experiment [1] and in experiment [2] was “inactive” each time.
Regarding `CN(C)C(=O)Nc1ccc(Oc2ccc(Cl)cc2)cc1`, the Potency result in experiment [1] and in experiment [2] was “inactive” throughout.
As for `CC(C)(C)NCC(O)c1ccc(O)c(CO)c1` (stereo unspecified), the Potency result in experiment [1] and in experiment [2] was “inactive” in each case.
In the case of `CCOC(=O)c1ccc(C2CCC(NC[C@H](O)COc3ccc(O)c(NS(C)(=O)=O)c3)CC2)cc1` (stereo partly specified), the Potency result in experiment [1] and in experiment [2] was “inactive” throughout.
With `O=c1c(O)c(-c2ccc(O)cc2)oc2cc(O)cc(O)c12`, the Potency entry in experiment [1] and in experiment [2] was “inactive” throughout.
Turning to `O=C1c2ccccc2C(=O)c2cc(O)ccc21`, the Potency entry in experiment [1] and in experiment [2] was “inactive” in each case.
In the case of `C[C@@H](CN1CC(=O)NC(=O)C1)N1CC(=O)NC(=O)C1`, the Potency entry in experiment [1] and in experiment [2] was “inactive” in each case.
Turning to `CN(C)CCC[C@@]1(c2ccc(F)cc2)OCc2cc(C#N)ccc21`, the Potency entry in experiment [1] and in experiment [2] was “inactive” each time.
Consider `O=C(O)c1cc(O)c2c(c1)C(=O)c1cccc(O)c1C2=O`, for which the Potency result in experiment [1] and in experiment [2] was “inactive” each time.
Take `CC(C)CCCCCCOC(=O)CCCCC(=O)OCCCCCCC(C)C`: the Potency result in experiment [1] and in experiment [2] was “inactive” in each case.
